Source: PubChem BioAssay (The Scripps Research Institute Molecular Screening Center)
Only some compounds are listed: those with a hit (about 3.5% of all), similar ones and a draw of the others.
GPR151 activ – activates the human receptor GPR151. Q8TDV0. PathHunter beta-arrestin GPR151 cells, luminescence. 1% of 650,000 active. activation, % at 11.2 µM; in the data active = activation above about 4.9%;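 note: 0% = median of compound wells and 100% = cells with positive control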
FBW7 act – activators of human E3 ligase FBW7; Q969H0; 0.13% of 650,000 active; normalized activity (activation), % at 26.1 µM; AlphaScreen FBW7–phospho-cyclin E peptide binding, activator screen; in the data active = normalized activity above about 1.9%;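 note: purified mutant Fbw7 with reduced substrate affinity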
MITF inh – human MITF inhibition, primary screen; AlphaScreen MITF homodimerization, bead proximity signal; O75030; inhibition, % at 2.6 µM; 0.91% of 650,000 active; in the data active = inhibition above about 50%;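 note: 0% = vehicle wells with protein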
Target sequence (O75030 whole entry, looked up): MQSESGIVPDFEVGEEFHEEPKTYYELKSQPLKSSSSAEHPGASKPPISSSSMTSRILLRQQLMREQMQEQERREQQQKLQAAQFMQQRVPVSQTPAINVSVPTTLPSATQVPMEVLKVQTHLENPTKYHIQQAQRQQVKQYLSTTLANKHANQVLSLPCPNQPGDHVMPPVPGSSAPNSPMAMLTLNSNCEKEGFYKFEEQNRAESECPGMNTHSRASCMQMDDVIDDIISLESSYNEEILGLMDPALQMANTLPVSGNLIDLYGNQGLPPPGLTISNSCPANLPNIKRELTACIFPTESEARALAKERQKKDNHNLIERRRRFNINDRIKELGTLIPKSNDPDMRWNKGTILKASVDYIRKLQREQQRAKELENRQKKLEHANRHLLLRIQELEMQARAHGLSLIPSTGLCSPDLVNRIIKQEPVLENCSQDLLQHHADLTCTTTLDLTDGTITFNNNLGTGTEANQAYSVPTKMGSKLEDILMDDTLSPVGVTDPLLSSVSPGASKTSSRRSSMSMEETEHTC
TEAD-YAP inh – TEAD-YAP interaction inhibition. HEK-TIYL cells, TEAD-Gal4/YAP UAS-luciferase luminescence. inhibition, % at 9.12 µM. 1.4% of 640,000 active; in the data active = inhibition above about 32%;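 note: 0% = median of test compound wells and 100% = reference inhibitor wells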
The depositor's hits bear a star.

Results for CCN(Cc1ccccc1)C(=O)c1cccc(C)c1 ?
GPR151 activ: 2; FBW7 act: 0; MITF inh: -14; TEAD-YAP inh: 4

Results for COc1cc([C@@H]2c3cc4c(cc3[C@H](O)[C@H]3COC(=O)[C@H]23)OCO4)cc(OC)c1OC ?
GPR151 activ: 4; FBW7 act: 0; MITF inh: 4; TEAD-YAP inh: 43*

What do the screens show for `O=C(/C=C/Nc1ccc(F)cc1F)c1ccccc1`?
GPR151 activ: -2; FBW7 act: 0; MITF inh: -23; TEAD-YAP inh: 84*

How did O=C(CC1C(=O)NCCN1CC1CCCCC1)NCCc1cn2cccnc2n1 (centres undefined) do in these assays?
GPR151 activ: -1; FBW7 act: 0; MITF inh: 6; TEAD-YAP inh: 1

How did O=C(Nc1ccc2c(c1)OC(F)(F)O2)c1ccc(Cl)c([N+](=O)[O-])c1 do in these assays?
GPR151 activ: 0; FBW7 act: 0; MITF inh: 10; TEAD-YAP inh: 34*

How did COc1cccc(C2=CC(c3cccc(OC)c3)n3nnnc3N2)c1 (centres undefined) do in these assays?
GPR151 activ: 1; FBW7 act: 0; MITF inh: -3; TEAD-YAP inh: 56*

Results for COc1ccccc1N1CCN(c2ncc(C(=O)Nc3cc(OC)c(OC)c(OC)c3)c3ccccc23)CC1 ?
GPR151 activ: -1; FBW7 act: 0; MITF inh: 8; TEAD-YAP inh: 56*

What do the screens show for `CCCC1(C2CCN(Cc3ccc(OCC)cc3)CC2)NC(=O)N(CC2CCCO2)C1=O` (centres undefined)?
GPR151 activ: 1; FBW7 act: 0; MITF inh: 3; TEAD-YAP inh: -1

Results for COc1ccc(C(c2ccc3cccnc3c2O)N2CCCC2)cc1 (centres undefined) ?
GPR151 activ: 0; FBW7 act: 0; MITF inh: 19; TEAD-YAP inh: 84*

How did CC1CN(CCOc2ccc(Cl)cc2Br)CC(C)O1 (centres undefined) do in these assays?
GPR151 activ: 0; FBW7 act: 0; MITF inh: 39; TEAD-YAP inh: 0

How did CCCOCCOC(=O)c1[nH]c2c(c1C)C(=O)CC(c1ccccc1)C2 (centres undefined) do in these assays?
GPR151 activ: 1; FBW7 act: 0; MITF inh: -10; TEAD-YAP inh: 43*

How did O=[N+]([O-])c1ccc(Cl)c(-n2cnnn2)c1 do in these assays?
GPR151 activ: 1; FBW7 act: 0; MITF inh: 8; TEAD-YAP inh: 59*

How did COc1ccccc1NS(=O)(=O)c1ccc(NC(=O)CCC(=O)c2cccs2)cc1 do in these assays?
GPR151 activ: 0; FBW7 act: 0; MITF inh: -4; TEAD-YAP inh: -6

What do the screens show for `Cc1cc(Nc2ccc(N3CCOCC3)cc2)nc(Nc2nc3ccccc3n2C)n1`?
GPR151 activ: 1; FBW7 act: 0; MITF inh: 7; TEAD-YAP inh: 42*

What do the screens show for `O=C(c1ccccc1)c1cc2ccccc2[nH]1`?
GPR151 activ: 1; FBW7 act: 0; MITF inh: -8; TEAD-YAP inh: -52

Results for CCn1nc(-c2cccc(Cl)c2)nc2c(=O)n(C)c(=O)nc1-2 ?
GPR151 activ: -9; FBW7 act: 0; MITF inh: -12; TEAD-YAP inh: -52

What do the screens show for `O=Cc1cccc(-c2ccc(N3CCOCC3)nc2)c1`?
GPR151 activ: -3; FBW7 act: 0; MITF inh: 7; TEAD-YAP inh: 47*

What do the screens show for `CN(C(=O)c1cc(-c2cccc(O)c2)on1)c1ccccc1`?
GPR151 activ: 0; FBW7 act: 0; MITF inh: -12; TEAD-YAP inh: 48*

How did Cc1[nH]ncc1-c1ccc2nc(NC(=O)C3COc4ccc(F)cc4C3)sc2c1 (centres undefined) do in these assays?
GPR151 activ: 0; FBW7 act: 1; MITF inh: 36; TEAD-YAP inh: 57*

Results for CCOC(=O)C(Sc1nc2[nH]ncc2c(=O)[nH]1)C(=O)OCC ?
GPR151 activ: 0; FBW7 act: 0; MITF inh: 3; TEAD-YAP inh: -6

Results for O=C(Cc1cn(-c2ccc(N3CCOCC3)nn2)c2ccccc12)NCCCN1CCCC1=O ?
GPR151 activ: -1; FBW7 act: 0; MITF inh: -5; TEAD-YAP inh: -8

Results for Cc1ccc(CC2(CCC(=O)N3CCC(Oc4ccc(F)cc4)CC3)CCC(=O)N2)cc1 (centres undefined) ?
GPR151 activ: 0; FBW7 act: 0; MITF inh: 9; TEAD-YAP inh: -2

What do the screens show for `CC1Cc2ccccc2N1C(=O)CSc1nnc(Cc2cccs2)n1C` (centres undefined)?
GPR151 activ: 0; FBW7 act: 0; MITF inh: -4; TEAD-YAP inh: 47*

What do the screens show for `COc1ccc(/C=C(\NC(=O)c2ccc(OC)cc2)C(=O)NC(C)C(=O)O)cc1` (centres undefined)?
GPR151 activ: 2; FBW7 act: 0; MITF inh: 14; TEAD-YAP inh: 1

How did CC(=O)NC(C(=O)OCc1cnc(-c2ccccc2)s1)C(C)C (centres undefined) do in these assays?
GPR151 activ: -7; FBW7 act: 0; MITF inh: 4; TEAD-YAP inh: 59*

What do the screens show for `COc1cc(Nc2nccn3c(-c4ccsc4)cnc23)cc(OC)c1OC`?
GPR151 activ: 1; FBW7 act: 1; MITF inh: 16; TEAD-YAP inh: 55*

Results for CCCN1C(=O)C(O)(CC(=O)c2cccs2)c2ccccc21 (centres undefined) ?
GPR151 activ: -1; FBW7 act: 0; MITF inh: 17; TEAD-YAP inh: 9

Results for CC(C)C(=O)Nc1cccc(C(=O)Nc2cccc(O)c2)c1 ?
GPR151 activ: -2; FBW7 act: 1; MITF inh: 14; TEAD-YAP inh: 59*

How did COCc1cc(C)nc2sc(C(=O)c3ccc(Cl)cc3Cl)c(N)c12 do in these assays?
GPR151 activ: 1; FBW7 act: 1; MITF inh: -7; TEAD-YAP inh: 9

How did Nc1c(S(=O)(=O)O)cc(Nc2ccc(Nc3nc(Cl)nc(Nc4ccc(S(=O)(=O)O)cc4)n3)c(S(=O)(=O)O)c2)c2c1C(=O)c1ccccc1C2=O do in these assays?
GPR151 activ: -2; FBW7 act: 0; MITF inh: 61*; TEAD-YAP inh: 11

What do the screens show for `COc1ccc(C(=O)N2CCN(c3nc(-c4ccccc4)c4c(c3C#N)CCCC4)CC2)cc1`?
GPR151 activ: 1; FBW7 act: 1; MITF inh: 4; TEAD-YAP inh: 6

How did Cc1cc(/C=C\c2nc(O)c([N+](=O)[O-])c(=O)[nH]2)c(C)n1-c1ccc(C(=O)O)cc1 do in these assays?
GPR151 activ: 0; FBW7 act: 0; MITF inh: 63*; TEAD-YAP inh: 10

Results for c1cncc(CNc2nc(Nc3ccc(N4CCOCC4)cc3)c3ncn(-c4ccsc4)c3n2)c1 ?
GPR151 activ: 0; FBW7 act: 0; MITF inh: 9; TEAD-YAP inh: 20

What do the screens show for `COc1ccc(/C=N/Nc2ccc([N+](=O)[O-])cc2[N+](=O)[O-])c(O)c1`?
GPR151 activ: -1; FBW7 act: 1; MITF inh: 1; TEAD-YAP inh: 13

How did CCn1nc(C(=O)N(CC2CCCO2)c2nc3ccc(C)cc3s2)cc1C (centres undefined) do in these assays?
GPR151 activ: 2; FBW7 act: 0; MITF inh: 10; TEAD-YAP inh: -19
